Assay results taken from PubChem BioAssay (Tox21).
“And” between values parts separate entries of the source, which are not always exact repeats. Identical values can stand only once. Records with an inconclusive call do not appear. A call without a number means that no potency is given here. The source made the active and inactive calls. Unless noted, the call rests on the fitted dose curve; in most records, active means well fitted curve in the direction sought with a large enough effect in the repeat runs; inconclusive means weak or mixed curves; inactive means no such curve, though single readings can be large; an effect the other way counts as inactive or inconclusive.

Key:
[1] = qHTS assay to identify small molecule agonists of the peroxisome proliferator-activated receptor delta (PPARd) signaling pathway - cell viability counter screen (AID 743211); further: nearly all actives have a fitted effect of over 55% in size; further: potency means the concentration at half of the fitted maximal effect
Outline: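 Luminescent ATP viability assay (CellTiter-Glo, 30 min RT) in UAS-bla HEK293H cells carrying the PPAR delta reporter construct, 3000 cells/well, after a 17 h compound treatment at 37 C.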

[2] = molecular target: Peroxisome proliferator-activated receptor delta (Homo sapiens) (UniProt Q03181); assay: qHTS assay to identify small molecule agonists of the peroxisome proliferator-activated receptor delta (PPARd) signaling pathway (AID 743212; calls by dose curve)
Outline: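 A PPARd-bla HEK293H line with beta-lactamase under an Upstream Activator Sequence is treated with compounds at 37 C. Substrate loading for 2 h at room temperature precedes the fluorescence measurement.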

[3] = qHTS assay to identify small molecule antagonists of the peroxisome proliferator-activated receptor delta (PPARd) signaling pathway - cell viability counter screen (AID 743213); further: nearly all actives have a fitted effect of over 50% in size; further: potency means the concentration at half of the fitted maximal effect
Outline: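 Viability counter-screen, qHTS format: PPARd-bla HEK293H, L165041 300 nM final, 17 h compound exposure at 37 C, CellTiter-Glo luminescence after 30 min RT.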

[4] = molecular target: Peroxisome proliferator-activated receptor delta (Homo sapiens) (UniProt Q03181); assay: qHTS assay to identify small molecule antagonists of the peroxisome proliferator-activated receptor delta (PPARd) signaling pathway (AID 743215; active means well fitted inhibition curve with a large enough effect in the signal ratio in the repeat runs, not every such curve was filed as active; the % refers to the signal ratio;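 further: cells stimulated with agonist L165041 at 300 nM final during compound exposure; series mostly up to about 62 µM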)
Outline: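 PPARd UAS-bla HEK293H cells were pre-incubated 5 h at 37 C, then given test compounds in DMSO plus agonist L165041 (300 nM final). After 17 h at 37 C, beta-lactamase FRET substrate was added; fluorescence read after 2 h at room temperature.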

[5] = qHTS assay to identify small molecule agonists of the farnesoid-X-receptor (FXR) signaling pathway - cell viability counter screen (AID 743218); further: nearly all actives have a fitted effect of over 45% in size; further: potency means the concentration at half of the fitted maximal effect
Outline: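 FXR-UAS-bla HEK 293T cells, plated 5 h at 37 C, were exposed to compounds for 16 h at 37 C. CellTiter-Glo was then added to the same wells as the bla readout; luminescence read after 30 min at room temperature.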

[6] = qHTS assay to identify small molecule antagonists of the farnesoid-X-receptor (FXR) signaling pathway - cell viability counter screen (AID 743221; active means well fitted cell-killing curve with a large enough effect in the repeat runs, not every such curve was filed as active; further: nearly all actives have a fitted effect of over 50% in size; further: potency means the concentration at half of the fitted maximal effect)
Outline: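 In GeneBLAzer FXR-UAS-bla HEK 293T cells stimulated with 50 uM chenodeoxycholic acid (final), compounds acted for 16 h at 37 C. Viability was assessed afterwards by CellTiter-Glo luminescence.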

[7] = molecular target: Vitamin D3 receptor (Homo sapiens) (UniProt P11473); assay: qHTS assay to identify small molecule agonists of the vitamin D receptor (VDR) signaling pathway (AID 743222; calls by dose curve)
Outline: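 VDR-bla cells were plated 4 h at 37C/5% CO2, then exposed to compounds in DMSO for 16 h. After LiveBLAzer B/G FRET substrate addition and 2 h at room temperature, beta-lactamase reporter fluorescence was read.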

[8] = qHTS assay to identify small molecule agonists of the vitamin D receptor (VDR) signaling pathway - cell viability counter screen (AID 743224); further: nearly all actives have a fitted effect of over 50% in size; further: potency means the concentration at half of the fitted maximal effect
Outline: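 VDR-bla cells were preincubated 4 h at 37C/5% CO2, then exposed to compounds for 16 h. After the 2 h room-temperature bla FRET read, CellTiter-Glo was added to the same wells and luminescence read after 30 min.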

[9] = qHTS assay to identify small molecule agonists of the NFkB signaling pathway - cell viability counter screen (AID 1159515; calls by dose curve; further: nearly all actives have a fitted effect of over 55% in size; further: potency means the concentration at half of the fitted maximal effect)
Outline: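 NFkB-bla ME-180 cells, 2,000/well, were plated overnight at 37 C, 5% CO2, then exposed to compounds in DMSO for 5 hr. After the bla FRET read, CellTiter-Glo was added to the same wells; luminescence was read after 30 min at room temperature.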

[10] = qHTS assay to identify small molecule agonists of the endoplasmic reticulum stress response signaling pathway (AID 1159516; active means well fitted activation curve with a large enough effect in the signal ratio in the repeat runs, not every such curve was filed as active; the % refers to the signal ratio; further: potency means the concentration at half of the fitted maximal effect)
Outline: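 CellSensor ESRE-bla HeLa cells, carrying a beta-lactamase reporter driven by the ER stress response element, were plated overnight and exposed to compounds for 5 hr at 37 C. Reporter activity was read as FRET substrate fluorescence after 2 hr at room temperature.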

[11] = qHTS assay to identify small molecule agonists of the endoplasmic reticulum stress response signaling pathway - cell viability counter screen (AID 1159517; calls by dose curve; further: series mostly up to about 61 µM; nearly all actives have a fitted effect of over 50% in size)
Outline: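 CellTiter-Glo was added to wells already read for beta-lactamase FRET, and luminescence was recorded 30 min later. Cells: ESRE-bla HeLa, 1,500 per well, compound exposure 5 hr at 37 C.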

[12] = qHTS assay to identify small molecule antagonists of the retinoid-related orphan receptor gamma (ROR-gamma) signaling pathway - cell viability counter screen (AID 1159520); further: nearly all actives have a fitted effect of over 50% in size; further: potency means the concentration at half of the fitted maximal effect
Outline: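 Tet-on ROR gamma CHO cells (1,000/well) were plated 4 hr, given compounds in DMSO for 2 hr at 37 C, then induced with 1 uM final doxycycline for 16 hr. Viability was read as ATP by CellTiter-Glo luminescence after 30 min.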

[13] = qHTS assay to identify small molecule agonists of the AP-1 signaling pathway - cell viability counter screen (AID 1159525; calls by dose curve; further: nearly all actives have a fitted effect of over 55% in size; further: potency means the concentration at half of the fitted maximal effect)
Outline: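 ME-180 AP-1-bla, 2500 cells/well, Opti-MEM + 0.5% dialyzed FBS; overnight 37 °C; cpd 15-pt titration, 5 h 37 °C; CellTiter-Glo 30 min RT; luminescence read; normalised to TOAB and DMSO controls.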

[14] = qHTS assay to identify small molecule agonists of the AP-1 signaling pathway (AID 1159526; calls by dose curve; further: potency means the concentration at half of the fitted maximal effect)
[15] = molecular target: Retinoic acid receptor RXR-alpha (Homo sapiens) (UniProt P19793); assay: qHTS assay to identify small molecule agonists of the RXR signaling pathway (AID 1159527; calls by dose curve; further: nearly all actives have a fitted effect of over 35% in size)
Outline: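 Beta-lactamase reporter assay, agonist format. Engineered HEK 293T line, charcoal-stripped FBS at 2%, overnight (16 hr) exposure, fluorescence at 460 and 530 nm after 405 nm excitation.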

[16] = molecular target: Vitamin D3 receptor (Homo sapiens) (UniProt P11473); assay: qHTS assay to identify small molecule antagonists of the vitamin D receptor (VDR) signaling pathway (AID 743223; active means well fitted inhibition curve with a large enough effect in the signal ratio in the repeat runs, not every such curve was filed as active; the % refers to the signal ratio)
Outline: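 Agonist 1alpha,25-dihydroxyvitamin D3 (3 nM in well) was added with each compound to VDR-bla cells preincubated 4 h. Cells stood 16 h at 37C, then FRET substrate 2 h at room temperature; fluorescence intensity recorded.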

[17] = qHTS assay to identify small molecule antagonists of the vitamin D receptor (VDR) signaling pathway - cell viability counter screen (AID 743225); further: nearly all actives have a fitted effect of over 50% in size; further: potency means the concentration at half of the fitted maximal effect
Outline: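 Luminescent cell viability (CellTiter-Glo) in VDR-bla HEK 293T cells after 16 h compound exposure at 37C in the presence of 3 nM final 1-alpha,25-dihydroxy vitamin D3.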

[18] = molecular target: Bile acid receptor (Homo sapiens) (UniProt Q96RI1); assay: qHTS assay to identify small molecule antagonists of the farnesoid-X-receptor (FXR) signaling pathway (AID 743217; active means well fitted inhibition curve with a large enough effect in the signal ratio in the repeat runs, not every such curve was filed as active; the % refers to the signal ratio)
Outline: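 FXR-UAS-bla HEK 293T cells pre-incubated 5 h at 37 °C, then exposed to compounds with chenodeoxycholic acid (50 uM final) for 16 h at 37 °C. Beta-lactamase reporter read by LiveBLAzer B/G FRET substrate fluorescence after 2 h at room temperature.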

[19] = molecular target: Nuclear receptor ROR-gamma (Homo sapiens) (UniProt P51449); assay: qHTS assay to identify small molecule antagonists of the retinoid-related orphan receptor gamma (ROR-gamma) signaling pathway (AID 1159521; further: nearly all actives have a fitted effect of over 50% in size; further: potency means the concentration at half of the fitted maximal effect)
Outline: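 CHO cells expressing RORγ under a TET-on promoter, luciferase under RORE control. Dox 1 uM final, 16 h; compounds added 2 h prior. Luminescence decrease measured.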

[20] = molecular target: Bile acid receptor (Homo sapiens) (UniProt Q96RI1); assay: qHTS assay to identify small molecule agonists of the farnesoid-X-receptor (FXR) signaling pathway (AID 743220; active means well fitted activation curve with a large enough effect in the signal ratio in the repeat runs, not every such curve was filed as active; the % refers to the signal ratio)
Outline: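 Beta-lactamase reporter under UAS control in GeneBLAzer FXR HEK 293T cells (5000/well) measured with LiveBLAzer FRET substrate after 2 h at room temperature. Compound exposure lasted 16 h at 37C.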

Retinoic acid receptor RXR-alpha (Homo sapiens), sequence (P19793 whole entry, looked up): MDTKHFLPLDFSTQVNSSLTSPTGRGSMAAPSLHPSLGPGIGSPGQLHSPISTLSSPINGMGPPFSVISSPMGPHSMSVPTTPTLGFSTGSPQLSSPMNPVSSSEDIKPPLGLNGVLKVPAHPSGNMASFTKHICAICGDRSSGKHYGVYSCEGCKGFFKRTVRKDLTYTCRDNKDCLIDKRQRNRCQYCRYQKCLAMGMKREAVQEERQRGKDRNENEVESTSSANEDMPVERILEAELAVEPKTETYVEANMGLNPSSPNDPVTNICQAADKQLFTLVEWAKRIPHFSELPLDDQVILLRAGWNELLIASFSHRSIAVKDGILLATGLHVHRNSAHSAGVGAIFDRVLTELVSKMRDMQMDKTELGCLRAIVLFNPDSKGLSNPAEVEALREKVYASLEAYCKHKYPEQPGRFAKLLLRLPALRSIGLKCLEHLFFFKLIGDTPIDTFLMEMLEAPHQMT
Peroxisome proliferator-activated receptor delta (Homo sapiens), sequence (Q03181 whole entry, looked up): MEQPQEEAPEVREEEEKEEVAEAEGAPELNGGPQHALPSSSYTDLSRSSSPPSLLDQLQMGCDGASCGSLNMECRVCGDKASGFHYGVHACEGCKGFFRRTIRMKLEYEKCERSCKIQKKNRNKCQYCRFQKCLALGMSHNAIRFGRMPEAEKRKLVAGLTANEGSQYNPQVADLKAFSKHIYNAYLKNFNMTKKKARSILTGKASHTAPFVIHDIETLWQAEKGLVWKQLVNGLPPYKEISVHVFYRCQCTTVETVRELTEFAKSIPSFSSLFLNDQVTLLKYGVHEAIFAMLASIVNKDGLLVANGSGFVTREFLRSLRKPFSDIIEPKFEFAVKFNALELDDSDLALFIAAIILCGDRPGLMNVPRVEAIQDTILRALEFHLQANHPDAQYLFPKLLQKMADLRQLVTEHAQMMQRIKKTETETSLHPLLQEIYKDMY
Bile acid receptor (Homo sapiens), sequence (Q96RI1 whole entry, looked up): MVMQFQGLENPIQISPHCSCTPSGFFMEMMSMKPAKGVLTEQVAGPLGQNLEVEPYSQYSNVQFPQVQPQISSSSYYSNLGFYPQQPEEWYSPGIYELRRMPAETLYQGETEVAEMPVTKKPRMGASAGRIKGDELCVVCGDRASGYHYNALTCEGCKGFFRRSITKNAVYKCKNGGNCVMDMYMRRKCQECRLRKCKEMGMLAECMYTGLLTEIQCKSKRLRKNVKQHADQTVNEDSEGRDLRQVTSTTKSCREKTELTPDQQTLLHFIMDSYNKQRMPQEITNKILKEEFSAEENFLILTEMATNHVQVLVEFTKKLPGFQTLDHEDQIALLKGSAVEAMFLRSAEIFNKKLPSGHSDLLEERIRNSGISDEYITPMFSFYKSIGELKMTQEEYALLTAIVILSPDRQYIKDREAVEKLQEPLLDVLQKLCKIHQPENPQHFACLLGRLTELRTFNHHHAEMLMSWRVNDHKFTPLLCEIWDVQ
Vitamin D3 receptor (Homo sapiens), sequence (P11473 whole entry, looked up): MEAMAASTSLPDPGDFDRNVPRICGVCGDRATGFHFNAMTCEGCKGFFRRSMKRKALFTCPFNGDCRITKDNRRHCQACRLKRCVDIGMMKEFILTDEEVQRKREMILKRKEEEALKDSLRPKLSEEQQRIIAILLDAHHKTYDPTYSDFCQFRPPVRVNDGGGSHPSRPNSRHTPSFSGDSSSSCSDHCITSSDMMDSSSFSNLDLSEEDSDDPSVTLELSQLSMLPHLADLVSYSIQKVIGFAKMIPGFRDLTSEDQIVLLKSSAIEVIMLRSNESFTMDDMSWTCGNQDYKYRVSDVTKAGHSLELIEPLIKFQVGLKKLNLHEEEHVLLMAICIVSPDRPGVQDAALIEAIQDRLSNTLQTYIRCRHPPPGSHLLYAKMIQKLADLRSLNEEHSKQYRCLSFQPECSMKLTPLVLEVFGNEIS

| SMILES | Potency [1] | outcome [2] | Potency [3] | Potency [4] | Potency [5] | Potency [6] | outcome [7] | Potency [8] | Potency [9] | Potency [10] | Potency [11] | Potency [12] | Potency [13] | Potency [14] | Potency [15] | Potency [16] | Potency [17] | Potency [18] | Potency [19] | outcome [20] |
| --- | --- | --- | --- | --- | --- | --- | --- | --- | --- | --- | --- | --- | --- | --- | --- | --- | --- | --- | --- | --- |
| CCC1CCC(=O)O1 (stereo not given) | inactive | inactive | inactive | inactive | inactive | inactive | inactive | inactive | inactive | inactive | inactive | inactive | inactive | inactive | inactive |  |  |  |  |  |
| NCCc1cc(O)c(O)cc1O | inactive | inactive | inactive | inactive | inactive | inactive |  |  | inactive | 4.25 µM (active) | inactive | inactive | inactive | inactive | inactive | inactive | inactive |  |  |  |
| O=[N+]([O-])O[C@H]1CO[C@H]2[C@@H]1OC[C@H]2O[N+](=O)[O-] | inactive | inactive | inactive | inactive | inactive | inactive |  | inactive | inactive | inactive | inactive | inactive | inactive | inactive | inactive | inactive |  | inactive |  |  |
| FC(F)OC(F)(F)C(F)Cl (stereo not given) |  | inactive | inactive | inactive | inactive | inactive | inactive | inactive | inactive | inactive | inactive | inactive | inactive | inactive |  | inactive | inactive |  | inactive |  |
| CCCBr | inactive |  | inactive |  | inactive | inactive | inactive | inactive | inactive | inactive | inactive | inactive | inactive | inactive |  | inactive | inactive | inactive | inactive | inactive |
| CCc1ccccc1N | inactive | inactive |  | inactive | inactive | inactive | inactive | inactive | inactive | inactive | inactive | inactive | inactive | inactive |  | inactive | inactive |  | inactive |  |
| CCCC[N+]1(C)[C@@H]2CC(OC(=O)[C@H](CO)c3ccccc3)C[C@H]1[C@@H]1O[C@@H]12 (stereo not given in full) | inactive | inactive | inactive | inactive | inactive | inactive |  |  | inactive | inactive | inactive | inactive | inactive | inactive | inactive |  | inactive | inactive |  |  |
| CC(Cc1ccccc1)NCc1ccccc1Cl (stereo not given) |  | inactive | inactive | inactive |  | inactive | inactive |  | inactive | inactive | inactive | inactive | inactive | 23.9 µM (active) |  | inactive |  |  | inactive |  |
| COC(=O)Cc1ccccc1 | inactive | inactive | inactive | inactive | inactive | inactive | inactive | inactive | inactive | inactive | inactive | inactive | inactive | inactive |  |  |  |  | inactive |  |
| COc1cc(CC(C)N)c(OC)cc1Br (stereo not given) |  | inactive |  | inactive | inactive | inactive |  | inactive | inactive | inactive | inactive | inactive | inactive | inactive |  |  | inactive |  | inactive |  |
| COc1ccccc1N1CCNCC1 | inactive | inactive |  | inactive | inactive | inactive | inactive |  | inactive | inactive | inactive | inactive | inactive | inactive | inactive | inactive | inactive | inactive |  | inactive |
| C[N+]1(CCF)[C@@H]2CC[C@H]1CC(OC(=O)C(O)(c1ccccc1)c1ccccc1)C2 (stereo not given in full) | inactive | inactive | inactive | inactive | inactive | inactive |  | inactive | inactive | inactive | inactive | inactive | inactive | inactive |  | inactive | inactive | inactive |  | inactive |
| CCCCCCCCn1sccc1=O | 1.95 µM (active) and 2.04 µM (active) |  | 1.38 µM (active) and 1.82 µM (active) |  | 7.78 µM (active) and 5.13 µM (active) | 6.18 µM (active) and 4.57 µM (active) |  | 873 nM (active) and 1.15 µM (active) | 49.1 µM (active) and 3.63 µM (active) |  |  | 24.4 µM (active) and 9.05 µM (active) | 5.51 µM (active) and 5.13 µM (active) |  |  |  | 19.5 µM (active) and 22.9 µM (active) |  | 6.13 µM (active) and 9.05 µM (active) |  |
